Compound activity: PubChem, NMMLSC
Sampled rows, rich in hits. Any-hit rate of the full collection: about 1.2%.
RGS8-Gao: regulators of human RGS8-Galphao interaction. 220,000 compounds, 0.34% hits. P09471. response (percent of control binding), % at 10 µM. multiplexed bead flow cytometry, RGS8-Galphao binding; actives lie on both sides; in the data active = response below about 60% or above about 140%; inactive = in between;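 also: Galphao activated as the GDP aluminium fluoride complex binding bead-coupled RGS8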
Target sequence (P09471 whole entry, looked up): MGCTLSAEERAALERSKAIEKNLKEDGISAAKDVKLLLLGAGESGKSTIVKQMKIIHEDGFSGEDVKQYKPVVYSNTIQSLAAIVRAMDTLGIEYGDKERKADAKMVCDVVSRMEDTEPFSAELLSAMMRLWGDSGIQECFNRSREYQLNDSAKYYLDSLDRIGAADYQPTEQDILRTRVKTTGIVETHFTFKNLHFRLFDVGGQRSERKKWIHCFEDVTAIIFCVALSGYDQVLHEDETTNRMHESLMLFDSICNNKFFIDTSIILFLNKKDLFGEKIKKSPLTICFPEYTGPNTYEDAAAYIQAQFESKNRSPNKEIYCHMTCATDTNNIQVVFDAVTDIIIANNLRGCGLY
RGS4-Gao reg: modulates binding of RGS4 to human Galphao; P09471; Multiplexed bead flow cytometry; actives lie on both sides; binding response (% of control), % at 10 µM; 220,000 compounds, 0.33% hits; AID 1415; in the data active = binding response below about 49% or above about 150%; inactive = in between;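 also: fluorescent Galphao activated with aluminum fluoride binding bead-coupled RGS4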
RGS16-Gao: modulates binding between human RGS16 and Galphao. bead-based flow cytometry RGS16-Galphao binding, fluorescence; actives lie on both sides. binding response (% of control), % at 10 µM. 220,000 compounds, 0.38% hits. AID 1441;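 also: Galphao activated by GDP with aluminum fluoride before binding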
GSH fluor: compound fluoresces at 488/530 nm on GSH beads; GSH beads flow cytometry, compound fluorescence 488/530 nm; hits give high values; fluorescence (KMESF) at 10 µM; 190,000 compounds, 0.25% hits; AID 1776; in the data active = fluorescence above about 89;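 also: glutathione beads carrying GST-tagged Bcl family fusion proteins plus one bare bead set; values are compound well signal with DMSO vehicle wells as background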
RGS7-Gao reg: regulators of human RGS7-Galphao interaction | P09471 | Multiplexed bead flow cytometry, RGS7-Galphao binding; actives lie on both sides | binding response (% of control), % at 10 µM | 220,000 compounds, 0.35% hits | AID 1439; in the data active = binding response below about 49% or above about 150%; inconclusive = no clear call, values can overlap the other calls; inactive = in between;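 also: fluorescent Galphao held in activated GDP-AlF4 state binding bead-coupled RGS7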
Avidin bead fluor: avidin bead compound fluorescence profile. fluorescence (KMESF) at 10 µM. 220,000 compounds, 0.38% hits. Avidin beads, compound fluorescence 488/530 nm, flow cytometry; hits give high values; in the data active = fluorescence above about 47
RGS-Gao: regulators of human RGS4-Galphao interaction. shares compounds with RGS16-Gao. multiplexed bead flow cytometry, RGS–Galpha-o binding. RGS4–Galpha-o binding response, % at 10 µM. 1,600 compounds, 99% hits. AID 1504;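 also: fluorescently labeled Galpha-o bound to GDP with aluminium fluoride binding biotinylated RGS beads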
Target sequence (P09471 whole entry, looked up): as above
Target sequence (P49798 whole entry, looked up): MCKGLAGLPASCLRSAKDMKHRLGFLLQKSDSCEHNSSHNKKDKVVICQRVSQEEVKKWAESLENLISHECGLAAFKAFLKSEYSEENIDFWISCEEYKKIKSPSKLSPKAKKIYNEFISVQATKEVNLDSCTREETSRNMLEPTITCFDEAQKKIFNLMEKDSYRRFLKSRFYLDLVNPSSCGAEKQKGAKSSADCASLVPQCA
Biotin-avidin: biotin-avidin bead binding disruption counter-screen. shares compounds with RGS16-Gao. streptavidin beads, fluorescein-biotin binding, flow cytometry. inhibition, % at 10 µM. 1,700 tested, under 10 active;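 active = inhibition above 50%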;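 also: median green fluorescence of gated singlet beads compared with DMSO control wells; 0% = DMSO wells and 100% = complete loss of bead fluorescence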
RGS8-Gao single: confirmation of regulators of human RGS8-Galphao interaction | shares compounds with RGS16-Gao | bead-based flow cytometry RGS8-Galphao binding, fluorescence; actives lie on both sides | binding response (% of control), % at 10 µM | 1,700 compounds, 3% hits | AID 1836; in the data active = binding response below about 72% or above about 130%; inactive = in between;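 also: Galphao activated as GDP AlF4 complex before binding bead RGS8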
RGS7-Gao confirm: RGS7-Galphao interaction regulation, single point confirmation; response (percent of control binding), % at 10 µM; 1,700 compounds, 7.8% hits; bead-based flow cytometry RGS7-Galphao binding; actives lie on both sides; shares compounds with RGS16-Gao; in the data active = response below about 75% or above about 130%; inactive = in between;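 also: fluorescent Galphao activated with GDP and aluminum fluoride binding bead-coupled RGS7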
RGS16-Gao conf: confirmation of regulators of human RGS16-Galphao interaction; bead-based flow cytometry, RGS16-Galphao binding; actives lie on both sides; shares compounds with RGS16-Gao; response (% of control binding), % at 10 µM; 1,700 compounds, 4% hits; AID 1838; in the data active = response below about 74% or above about 130%; inactive = in between;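 also: Galphao activated as the GDP aluminium fluoride complex binding bead-coupled RGS16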
RGS4-Gao single: confirmation of regulators of human RGS4-Galphao interaction | RGS4-Galphao binding, multiplexed bead flow cytometry; actives lie on both sides | binding response (% of control), % at 10 µM | 1,700 compounds, 4% hits | shares compounds with RGS16-Gao; in the data active = binding response below about 74% or above about 130%; inactive = in between
RGS19-Gao single: confirmation of regulators of human RGS19-Galphao interaction. shares compounds with RGS16-Gao. bead-based flow cytometry RGS19-Galphao binding; actives lie on both sides. response (percent of control binding), % at 10 µM. 1,700 compounds, 5% hits. AID 1841; in the data active = response below about 50% or above about 160%; inactive = in between;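 also: 100% = no compound control and 0% = blank background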
* marks the source's active call; other numbers are inactive results; i = inactive; ? = inconclusive; · = no result shown; [ ] = another dose, or the depositor's remark. Unless noted, no rule for the calls is given here.

SMILES	RGS8-Gao	RGS4-Gao reg	RGS16-Gao	GSH fluor	RGS7-Gao reg	Avidin bead fluor	RGS-Gao	Biotin-avidin	RGS8-Gao single	RGS7-Gao confirm	RGS16-Gao conf	RGS4-Gao single	RGS19-Gao single
O=C1N/C(=N\c2ccccn2)SC1Cc1ccccc1Cl (stereo not given)	91.2	86.6	85.5	·	?	5	·	·	·	·	·	·	·
CCOc1ccc(N2C(=O)CC(Sc3nc(C)cc(C)n3)C2=O)cc1 (stereo not given)	103.5	104.0	99.1	17	105.0	6	·	·	·	·	·	·	·
CCOc1ncccc1C(=O)N1CCN(S(=O)(=O)c2ccc(Br)cc2Cl)CC1	100.7	100.8	98.9	13	?	11	·	·	·	·	·	·	·
NC(=O)CSc1nnc(-c2ccc(S(=O)(=O)N3CCCCC3)cc2)n1-c1ccccc1	114.1	124.8	334.5*[activator]	17	111.1	11	124.8*	1.1	105.7	98.1	106.3	105.0	104.7
NC(=O)C1CCN(C(=O)Nc2csc3ccccc23)CC1	74.7	93.0	97.8	·	?	5	·	1.2	99.9	101.2	100.7	102.7	114.7
COc1cccc(N2CCN(CC(=O)NCc3cccs3)CC2)c1	·	·	·	18	·	·	·	0.1	101.6	99.5	100.4	99.5	99.5
Cc1cc(C)c2nc3nc(C)c(C)cc3c(N)c2c1	100.3	101.1	101.2	20	99.2	11	·	·	·	·	·	·	·
CNc1nc(-c2c[nH]c3ccccc23)cs1	111.1	191.7*[activator]	202.1*[activator]	24	150.8*[activator]	93*	·	-1.7	97.8	101.1	97.5	100.8	105.5
CC(=O)Nc1ccccc1C(F)(F)F	47.7*	21.9*	29.6	·	?	2	·	0.9	106.5	113.3	105.4	107.7	96.4
O=C1NC(c2ccccc2)=C(c2ccccc2)C1=O	140.2*[activator]	116.4	252.1	9	109.0	7	116.4*	2.2	105.0	110.5	109.6	110.2	96.3
N#Cc1c(-c2ccccc2)nc(SCC(=O)N(c2ccccc2)c2ccccc2)[nH]c1=O	49.7*	76.7	6.4	20	51.1	3	76.7*	1.3	104.5	101.5	103.6	100.0	108.2
CC1=CN2CC(O)CN=C2C=C1 (stereo not given)	·	·	·	39	·	·	·	2.2	100.0	95.3	98.3	98.8	108.4
Cc1nn(Cc2ccccc2)c(C)c1C(=O)OCC(=O)c1cc(C)n(CC(F)(F)F)c1C	100.0	98.3	100.4	35	98.6	13	·	·	·	·	·	·	·
COC(=O)Cc1c[nH]c2ccc(OCC(O)CNC(C)C)cc12 (stereo not given)	98.9	90.3	98.9	15	99.5	21	·	·	·	·	·	·	·
COc1ccccc1NC(=O)Nc1ccnn1Cc1cccs1	6.0*	-58.6*	-55.2*	31	-20.5*	-5	·	0.4	97.6	93.7	97.4	98.5	94.2
CC12CCC(C(=O)Nc3cccc(Cl)c3)(C(Br)C1=O)C2(C)C (stereo not given)	105.3	107.4	115.4	9	109.1	16	·	·	·	·	·	·	·
COc1ccc(-c2cn3ccc4ccccc4c3n2)cc1	81.7	90.5	40.9	21	93.9	5	·	·	·	·	·	·	·
O=C(Cc1csc(N2CCOCC2)n1)N/N=C/c1ccc(O)c(O)c1O	57.2*	66.2	49.0	12	?	5	66.2*	i	72.0*	68.4*	69.8*	79.1	36.8*
COc1ccc(N2CCN(CC(=O)NCc3ccccc3)CC2)cc1	98.8	98.3	100.9	18	101.6	9	·	·	·	·	·	·	·
CCCCNC(=O)c1ccc(N2CCC3(CC2)OCCO3)c([N+](=O)[O-])c1	77.8	94.2	21.1*	9	93.4	9	94.2*	-1.5	92.6	90.9	93.1	91.9	90.7
CCOC(=O)c1sc(-c2cccc(C(F)(F)F)c2)nc1O	75.0	97.0	96.2	·	?	7	·	0.3	99.8	94.0	100.5	98.3	90.2
O=S(=O)(Nc1cccc(-c2nc3cccnc3s2)c1)c1ccc2c(c1)CCCC2	103.3	104.3	101.1	17	104.6	5	·	·	·	·	·	·	·
CCOc1ccccc1NC(=O)c1cc(C(=O)Nc2ccccc2OCC)cc(N2C(=O)CCC2=O)c1	101.0	99.7	101.3	25	98.0	10	·	·	·	·	·	·	·
OCCN1CCN(c2cc(C(F)(F)F)nc3c(F)cccc23)CC1	10.8*	-9.0*	-6.6*	·	?	-1	·	-0.5	101.8	99.5	103.1	99.8	107.1
Cc1ccc(-c2nnc(SCC(=O)N3CCCC3)o2)cc1C	100.5	100.3	100.2	25	98.3	31	·	·	·	·	·	·	·
SMILES	RGS8-Gao	RGS4-Gao reg	RGS16-Gao	GSH fluor	RGS7-Gao reg	Avidin bead fluor	RGS-Gao	Biotin-avidin	RGS8-Gao single	RGS7-Gao confirm	RGS16-Gao conf	RGS4-Gao single	RGS19-Gao single
COc1ccc(S(=O)(=O)Nc2nc3ccccc3s2)cc1	97.7	100.0	101.6	11	99.4	42	·	·	·	·	·	·	·
CC(=O)N1CCN(c2ccc([N+](=O)[O-])c(-n3nc(C)cc3C)c2)CC1	59.8*	78.8	9.6	8	84.0	1	78.8*	-1.7	92.1	86.2	89.8	92.0	86.4
CCOC(=O)c1ccc(S(=O)(=O)N2CCN(S(=O)(=O)CC)CC2)cc1	99.8	105.7	71.3	16	103.5	6	·	·	·	·	·	·	·
CNc1ncnc2sc(-c3ccccc3)cc12	15.8*	24.4*	13.5*	11	11.2*	0	·	1.8	104.3	102.9	104.4	101.6	98.5
Cc1ccc(CNC(=O)CCNS(=O)(=O)c2cccs2)cc1	97.7	99.6	104.6	25	98.7	6	·	·	·	·	·	·	·
O=C1C=C(N2CCOCC2)C2(CCCCC2)O1	108.5	110.7	107.9	14	110.3	14	·	·	·	·	·	·	·
CN=c1scc(C)n1/N=C/c1ccc(O)c(O)c1O	47.9*	64.0	29.8	8	52.8	6	64.0*	-1.5	70.8*	56.6*	64.3*	77.5	28.7*
O=C(NCCCN1CCCC1)c1cccc(N2CCCC2=O)c1	10.2*	17.8*	0.8	25	7.6*	1	·	-1.3	100.3	105.0	100.4	106.6	97.8
Cc1cccc(C(=O)NC2CC(C)(C)NC(C)(C)C2)c1	98.3	100.5	112.6	14	172.2*[activator]	82*	100.5*	0.9	91.5	92.8	91.7	92.3	83.6
O=C(O)c1cnc(-c2ccccc2)nc1Sc1ccc(Cl)cc1Cl	100.2	97.7	100.5	28	101.1	15	·	·	·	·	·	·	·
